Test results: PubChem BioAssay (NCATS)
Records with an inconclusive call do not appear. Active and inactive are the calls of the source. Calls follow the shape of the dose curve; as a rule, active = well fitted curve in the direction sought with a large enough effect; inconclusive = small, poorly fitted or top-dose-only effect, or another doubt; inactive = no such curve, though single readings can be large; an effect the other way counts as inactive or inconclusive.

Tests used:
[1] = Quantitative High-Throughput drug screen in 47 multiple myeloma cell lines against the NCATS MIPE library collection: AMO1_DSMZ cell viability assay (AID 1918927; also: nearly all actives have a fitted effect of over 30% in size)
In short: (§1)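 Inhibition of cell viability is measured here. Each line was plated at 500 cells per well, treated with MIPE 4.0 drugs, kept 48 hours at 37C, then assayed for ATP content by CellTiter-Glo luminescence.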

[2] = Quantitative High-Throughput drug screen in 47 multiple myeloma cell lines against the NCATS MIPE library collection: ARP1_JJKsccF8 cell viability assay (AID 1918928; also: nearly all actives have a fitted effect of over 40% in size)
In short: (§2)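 Cell viability inhibition in this qHTS is measured via ATP content (CellTiter-Glo) after 48 h drug exposure at 37 °C. Wells hold 500 cells; DMSO-treated wells define 100% and medium-only wells 0%.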

[3] = Quantitative High-Throughput drug screen in 47 multiple myeloma cell lines against the NCATS MIPE library collection: Karpas620_DSMZ cell viability assay (AID 1918959); also: nearly all actives have a fitted effect of over 30% in size
In short: (§3)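 Myeloma cells (500 per well) were exposed to MIPE 4.0 compounds by pin transfer and incubated 48 hours at 37C, 5% CO2. Viability was read as ATP by CellTiter-Glo luminescence, normalised to DMSO (100%) and media-only (0%) wells.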

[4] = Quantitative High-Throughput drug screen in 47 multiple myeloma cell lines against the NCATS MIPE library collection: Karpas417_ECACC cell viability assay (AID 1918961); conditions: Karpas417 myeloma viability, CellTiter-Glo ATP luminescence, 48 h; viability (% of DMSO): at 45.8 µM (top of the series)
In short: (§4)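 CellTiter-Glo ATP luminescence gave viability after 48 h compound treatment at 37C of 500 multiple myeloma cells per well. Normalisation used DMSO-only wells as 100% and media-only wells as 0% viability; primary qHTS of approved and investigational drugs.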

[5] = Quantitative High-Throughput drug screen in 47 multiple myeloma cell lines against the NCATS MIPE library collection: KHM11_PLB cell viability assay (AID 1918962); also: nearly all actives have a fitted effect of over 35% in size
In short: as §3

[6] = Quantitative High-Throughput drug screen in 47 multiple myeloma cell lines against the NCATS MIPE library collection: JIM3_ECACC cell viability assay (AID 1918963; also: nearly all actives have a fitted effect of over 35% in size)
In short: as §3

[7] = Quantitative High-Throughput drug screen in 47 multiple myeloma cell lines against the NCATS MIPE library collection: JIM1_ECACC cell viability assay (AID 1918964)
In short: as §1

[8] = Quantitative High-Throughput drug screen in 47 multiple myeloma cell lines against the NCATS MIPE library collection: INA6_PLB cell viability assay (AID 1918965; also: nearly all actives have a fitted effect of over 55% in size)
In short: as §4

[9] = Quantitative High-Throughput drug screen in 47 multiple myeloma cell lines against the NCATS MIPE library collection: JJN3_DSMZ cell viability assay (AID 1918966; also: nearly all actives have a fitted effect of over 50% in size)
In short: as §1

[10] = Quantitative High-Throughput drug screen in 47 multiple myeloma cell lines against the NCATS MIPE library collection: H1112_PLB cell viability assay (AID 1918967; also: nearly all actives have a fitted effect of over 30% in size)
In short: as §1

[11] = Quantitative High-Throughput drug screen in 47 multiple myeloma cell lines against the NCATS MIPE library collection: KMS27_JCRB cell viability assay (AID 1918970); also: nearly all actives have a fitted effect of over 30% in size
In short: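 CellTiter-Glo luminescence after 48 h drug exposure at 37 °C; 500 cells/well, 1536-well format, pin-tool compound addition; DMSO = 100%, media-only = 0% viability.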

[12] = Quantitative High-Throughput drug screen in 47 multiple myeloma cell lines against the NCATS MIPE library collection: KMS12BM_JCRB cell viability assay (AID 1918971); also: nearly all actives have a fitted effect of over 35% in size
In short: as §3

[13] = Quantitative High-Throughput drug screen in 47 multiple myeloma cell lines against the NCATS MIPE library collection: KMS12PE_JCRB cell viability assay (AID 1918972); also: nearly all actives have a fitted effect of over 30% in size
In short: as §4

[14] = Quantitative High-Throughput drug screen in 47 multiple myeloma cell lines against the NCATS MIPE library collection: KMS20_JCRB cell viability assay (AID 1918973); also: nearly all actives have a fitted effect of over 45% in size
In short: as §1

[15] = Quantitative High-Throughput drug screen in 47 multiple myeloma cell lines against the NCATS MIPE library collection: KMM1_JCRB cell viability assay (AID 1918960); also: nearly all actives have a fitted effect of over 30% in size
In short: as §2

[16] = Quantitative High-Throughput drug screen in 47 multiple myeloma cell lines against the NCATS MIPE library collection: Karpas25_ECACC cell viability assay (AID 1918968; also: nearly all actives have a fitted effect of over 35% in size)
In short: as §1

[17] = Quantitative High-Throughput drug screen in 47 multiple myeloma cell lines against the NCATS MIPE library collection: KMS26_JCRB cell viability assay (AID 1918975); also: nearly all actives have a fitted effect of over 45% in size
In short: as §3

[18] = Quantitative High-Throughput drug screen in 47 multiple myeloma cell lines against the NCATS MIPE library collection: MMM1_PLB cell viability assay (AID 1918976); also: nearly all actives have a fitted effect of over 35% in size
In short: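 ATP-based CellTiter-Glo luminescence after 48 h drug exposure (37 °C, 5% CO2) of 500 myeloma cells per well. DMSO-only wells set 100% viability, media-only wells 0%; MIPE 4.0 library added by pin tool.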

[19] = Quantitative High-Throughput drug screen in 47 multiple myeloma cell lines against the NCATS MIPE library collection: ARD_JJKsccE7 cell viability assay (AID 1918929)
In short: as §1
Potency is read from the fitted curve at half-maximal effect.

| SMILES | Potency [1] | Potency [2] | Potency [3] | Potency [4] | Potency [5] | Potency [6] | Potency [7] | Potency [8] | Potency [9] | Potency [10] | Potency [11] | Potency [12] | Potency [13] | Potency [14] | Potency [15] | Potency [16] | Potency [17] | Potency [18] | Potency [19] |
| --- | --- | --- | --- | --- | --- | --- | --- | --- | --- | --- | --- | --- | --- | --- | --- | --- | --- | --- | --- |
| O=C(NCc1ccccc1)c1csc(Nc2ccncn2)n1 | 9.35 µM (active) | 23.5 µM (active) | 6.62 µM (active) | 10.5 µM (active) | 20.9 µM (active) | 14.8 µM (active) | 6.62 µM (active) | 11.8 µM (active) | 16.6 µM (active) | 13.2 µM (active) | 7.43 µM (active) | 14.8 µM (active) | 8.33 µM (active) | 14.8 µM (active) |  |  |  |  |  |
| CC(C)C[C@H](CC(=O)O)C(=O)N[C@@H](Cc1c[nH]c2ccccc12)C(=O)N[C@@H](C)c1ccccc1 | inactive | inactive | inactive |  | inactive | inactive |  |  | inactive | inactive |  |  | inactive | inactive | inactive | inactive | inactive |  |  |
| O=c1[nH]cnc2c1ncn2[C@H]1CC[C@@H](CO)O1 | inactive | inactive | inactive |  | inactive | inactive | inactive |  |  | inactive |  |  | inactive |  | inactive |  | inactive |  |  |
| O=C(Nc1cc(Cl)cc2c1[nH]c1cnccc12)c1cccnc1 | inactive | 13.2 µM (active) |  |  |  | inactive |  |  |  | 1.48 µM (active) | inactive | 18.7 µM (active) | inactive |  | 6.62 µM (active) | 5.9 µM (active) | 18.7 µM (active) | 11.8 µM (active) |  |
| COc1cccc2c1CCCC2CCCN1CCN(C2CCCCC2)CC1 (configuration not stated) | 23.5 µM (active) | 18.7 µM (active) |  |  |  | 23.5 µM (active) |  | 16.6 µM (active) | 20.9 µM (active) |  | 16.6 µM (active) | 23.5 µM (active) | 16.6 µM (active) |  | 18.7 µM (active) | 18.7 µM (active) |  |  |  |
| O=C(O)CCC1CCC(c2cc(F)ccc2F)(S(=O)(=O)c2ccc(Cl)cc2)CC1 (configuration not stated) | 5.9 µM (active) | inactive |  |  |  | inactive |  |  | inactive | 9.35 µM (active) | 2.64 µM (active) |  | 13.2 µM (active) | 5.26 µM (active) | 16.6 µM (active) |  | inactive |  | 14.8 µM (active) |
| CC(C)(C(=O)NCC(F)(F)C(F)(F)F)C(=O)N[C@@H]1C(=O)Nc2ccccc2-c2ccccc21 | 18.7 µM (active) | inactive | 2.35 µM (active) |  |  |  |  | 18.7 µM (active) |  | 16.6 µM (active) | 1.32 µM (active) | inactive | 16.6 µM (active) |  | 18.7 µM (active) |  |  |  |  |
| COc1cc(Nc2ncc(F)c(Nc3ccc4c(n3)NC(=O)C(C)(C)O4)n2)cc(OC)c1OC | inactive | 5.9 µM (active) | inactive |  |  | 0.935 µM (active) |  | 1.18 µM (active) |  |  | 11.8 µM (active) |  |  | 1.05 µM (active) |  | 1.66 µM (active) | 9.35 µM (active) | 1.48 µM (active) |  |
| O=C(CCCCCCC(=O)Nc1ccccc1)NO | 1.05 µM (active) | 0.833 µM (active) | 3.32 µM (active) | 1.05 µM (active) |  | 5.9 µM (active) | 2.35 µM (active) | 0.935 µM (active) | 3.32 µM (active) | 4.18 µM (active) | 3.72 µM (active) | 2.35 µM (active) | 1.66 µM (active) |  |  | 1.48 µM (active) |  |  |  |
| COc1ccc2cccc(CCNC(C)=O)c2c1 | inactive | inactive | inactive |  | inactive | inactive |  |  |  | inactive | inactive |  | inactive |  | inactive | inactive |  |  |  |
| CN(C)CCC=C1c2ccccc2COc2ccc(CC(=O)O)cc21 | inactive | inactive |  |  |  | inactive | inactive |  |  |  | inactive | inactive | inactive | inactive |  |  |  |  | inactive |
| CC(C)(C)NC(=O)Nc1cccc(Nc2ncc(F)c(NC(C)(C)CO)n2)c1 | 14.8 µM (active) | 10.5 µM (active) | inactive |  |  | 13.2 µM (active) |  |  |  | inactive |  | inactive | 3.32 µM (active) | inactive |  |  |  |  |  |
| CON=C(C(=O)N[C@@H]1C(=O)N2C(C(=O)OCOC(=O)C(C)(C)C)=C(C=Cc3scnc3C)CS[C@H]12)c1csc(N)n1 | inactive | inactive | 16.6 µM (active) | 20.9 µM (active) |  | inactive |  | 18.7 µM (active) |  | inactive |  | inactive |  | inactive |  |  |  |  |  |
| CC1(C)CCC(CN2CCN(c3ccc(C(=O)NS(=O)(=O)c4ccc(NCC5CCOCC5)c([N+](=O)[O-])c4)c(Oc4cnc5[nH]ccc5c4)c3)CC2)=C(c2ccc(Cl)cc2)C1 | 9.35 µM (active) | 23.5 µM (active) | 0.332 µM (active) |  |  | inactive |  |  | 20.9 µM (active) | 0.264 µM (active) | 0.118 µM (active) | 0.0526 µM (active) | 0.0833 µM (active) |  | 8.33 µM (active) |  | 18.7 µM (active) |  |  |
